RORg inh = blocks mouse ROR gamma transcriptional activity; P51450; Drosophila S2 Gal4-RORgamma UAS-luciferase reporter, 20 h; Potency, µM (titrated, usually from 53.6 µM), for the others: top-dose activity change, negative = inhibition, hits mostly inhibitors; hit rate 5.4% among 310,000; AID 2551; further: potency means the concentration at half of the fitted maximal effect; on the % scale 0 is the no-effect control and ±100 the full control effect; nearly all actives have a fitted effect of over 60% in size
Target sequence (P51450 whole entry, looked up, the tested form may be a part): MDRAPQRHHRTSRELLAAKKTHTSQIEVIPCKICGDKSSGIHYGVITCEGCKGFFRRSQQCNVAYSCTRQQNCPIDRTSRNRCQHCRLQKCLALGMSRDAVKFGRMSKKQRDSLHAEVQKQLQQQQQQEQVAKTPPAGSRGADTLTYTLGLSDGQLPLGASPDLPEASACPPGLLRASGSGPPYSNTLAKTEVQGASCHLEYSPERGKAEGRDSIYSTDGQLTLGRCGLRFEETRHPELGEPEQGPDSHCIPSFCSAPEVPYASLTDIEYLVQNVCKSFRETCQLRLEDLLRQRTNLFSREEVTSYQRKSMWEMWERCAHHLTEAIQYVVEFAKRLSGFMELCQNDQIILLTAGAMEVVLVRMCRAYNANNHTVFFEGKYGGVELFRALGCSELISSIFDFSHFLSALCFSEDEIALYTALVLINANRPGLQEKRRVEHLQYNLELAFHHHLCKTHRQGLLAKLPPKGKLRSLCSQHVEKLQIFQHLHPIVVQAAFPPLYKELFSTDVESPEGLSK
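Compounds are pin-transferred onto Drosophila Schneider cells expressing a copper-inducible Gal4–ROR gamma transactivation domain fusion. After 1 hr, copper sulfate is added to 700 uM final; luciferase is read 20 hr later.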
Gal4-VP16 FLuc = Gal4-VP16 reporter inhibition counter-screen. Drosophila S2 Gal4-VP16 UAS-luciferase, luminescence, 20 h. Potency, µM (highest dose often 53.6 µM), inactives show top-dose activity, negative = inhibition, actives largely listed as inhibitors. hit rate 3.5% among 310,000. AID 2546;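 further: Gal4-VP16 expression switched on by copper sulfate through the metallothionein promoter; potency means the concentration at half of the fitted maximal effect; on the % scale 0 is the no-effect control and ±100 the full control effect; nearly all actives have a fitted effect of over 50% in size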
IL-1B inflam inh = inflammasome signaling inhibition, IL-1 beta readout; AID 743279; hit rate 4.7% among 360,000; THP-1 LPS/ATP IL-1B secretion, AlphaLISA, 16 h; active compounds read low; activity change, % at 57.5 µM; in the data active means activity change below about -50%; inconclusive means mostly about -30% to -49%; further: on the % scale 0 is the no-effect control and ±100 the full control effect
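THP-1 cells pretreated 1 hr with compounds (up to 57.5 uM final), then stimulated with LPS (250 ng/mL final) plus ATP (1.25 mM final); secreted IL-1B measured by AlphaLISA after 16 hr, decreased signal indicating inhibition.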
SW480 rereplic = induces DNA re-replication in SW480 colon adenocarcinoma cells | SW480 DNA re-replication, Hoechst DNA content imaging, 48 h | Potency, µM (highest dose often 46.1 µM), without a hit: at the top dose re-replication activation, actives largely listed as activators | hit rate 1.8% among 340,000; further: potency means the concentration at half of the fitted maximal effect; % of control where 0% means no effect; nearly all actives have a fitted effect of over 55% in size
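SW480 cells exposed to compounds for 48 hr at 37 C, 5% CO2, then Hoechst-stained 40 min. Nuclear DNA content imaged by fluorescence scanning (405 nm excitation, 500-530 nm emission); re-replication scored as increased high-intensity nuclei.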
MCF10A rereplic = induces DNA re-replication in MCF 10a normal breast cells; MCF 10A DNA re-replication, Hoechst nuclear intensity, 48 h; Potency, µM (highest dose often 46.1 µM), without a hit: top-dose activity, positive = re-replication, most hits filed as activators; AID 624296; hit rate 2.9% among 350,000; further: potency means the concentration at half of the fitted maximal effect; % of control where 0% means no effect; nearly all actives have a fitted effect of over 50% in size
* hit, by the source's call; ! = repeats disagree; [ ] = another dose, or the depositor's remark. An excerpt weighted towards active compounds, which were near 11% of everything screened. Unless noted, the call rests on the fitted dose curve; in most records, active means well fitted curve in the direction sought with a large enough effect; inconclusive means small, poorly fitted or top-dose-only effect, or another doubt; inactive means no such curve, though single readings can be large; an effect the other way counts as inactive or inconclusive.

Results for CSc1ccccc1NC(=O)C1(C)CCN1C(=O)Cc1ccccc1Cl (stereo unspecified) ?
IL-1B inflam inh: -18

What do the screens show for `C/C(=N\Nc1nc(N2CCCCC2)nc(N2CCOCC2)n1)c1ccccc1O`?
RORg inh: 3%; Gal4-VP16 FLuc: -4%; IL-1B inflam inh: -86*; SW480 rereplic: 12µM*; MCF10A rereplic: inconclusive

Results for Cc1noc(/C=C/N(C)C)c1S(=O)(=O)N1CCc2ccccc21 ?
RORg inh: inconclusive; Gal4-VP16 FLuc: -25%; IL-1B inflam inh: 8; SW480 rereplic: 14%; MCF10A rereplic: 18µM*

What do the screens show for `O=C1C2=CC[C@H]3C(=O)N(Cc4ccccc4)C(=O)[C@@H]3[C@@H]2[C@H](O)[C@@H]2O[C@H]12`?
RORg inh: 2.2µM*; Gal4-VP16 FLuc: inconclusive

How did CC(=O)OCC(C)n1[nH]c2ccccc2c1=O (stereo unspecified) do in these assays?
IL-1B inflam inh: 3

How did Cn1c(CC(=O)Nc2ccccc2F)nnc1SCC(=O)NC1=NCCS1 do in these assays?
RORg inh: -14%; Gal4-VP16 FLuc: -1%; IL-1B inflam inh: -6; SW480 rereplic: -6%; MCF10A rereplic: 7%

How did Cc1ccc2nc(C3CCCN3Cc3nc(CCC(C)C)no3)[nH]c2c1 (stereo unspecified) do in these assays?
RORg inh: 7.1µM*; Gal4-VP16 FLuc: 20µM*; IL-1B inflam inh: 4; SW480 rereplic: -4%; MCF10A rereplic: -1%

How did CCCCn1c(N)c(N(CCOC)C(=O)COC(=O)CCOc2ccc(C)cc2)c(=O)[nH]c1=O do in these assays?
IL-1B inflam inh: 0; SW480 rereplic: inconclusive; MCF10A rereplic: 11%

What do the screens show for `COc1ccccc1NC(=O)C/C(C)=N/NC(=O)c1ccccn1`?
RORg inh: 19%; Gal4-VP16 FLuc: inconclusive; IL-1B inflam inh: -11; SW480 rereplic: -2%; MCF10A rereplic: 1%

How did Cn1ccnc1SCC(=O)Nc1ccc(Br)cc1C(F)(F)F do in these assays?
RORg inh: -35%; Gal4-VP16 FLuc: 0%; IL-1B inflam inh: 1; SW480 rereplic: 0%; MCF10A rereplic: -1%

How did CN1CCCC1CCNc1ccc2sc3ccccc3c(=O)c2c1 (stereo unspecified) do in these assays?
IL-1B inflam inh: -66*; SW480 rereplic: inconclusive; MCF10A rereplic: -14%

Results for O=C(Nc1ccc(N2CCOCC2)c(Cl)c1)c1cc(F)c(F)cc1Cl ?
RORg inh: -37%; Gal4-VP16 FLuc: 11%; IL-1B inflam inh: -58*; SW480 rereplic: -3%; MCF10A rereplic: 4%

How did COC(=O)C(Cc1c[nH]c2ccccc12)NC(=O)C1CC1 (stereo unspecified) do in these assays?
RORg inh: -23%; Gal4-VP16 FLuc: 1%; IL-1B inflam inh: 9; SW480 rereplic: -2%; MCF10A rereplic: 6%

How did O=C(CSc1nnc2ccc(-c3ccccn3)nn12)N1CCCC1 do in these assays?
IL-1B inflam inh: 0; SW480 rereplic: -2%; MCF10A rereplic: 8%

What do the screens show for `COC(=O)N[C@H](C[N+](=O)[O-])c1cccc(C)c1`?
RORg inh: -12%; Gal4-VP16 FLuc: 5%

Results for CSC1=C(C#N)C(c2sccc2C)CC(=O)N1 (stereo unspecified) ?
RORg inh: 11%; Gal4-VP16 FLuc: 6%; IL-1B inflam inh: -76*; SW480 rereplic: -5%; MCF10A rereplic: -20%

How did O=C(NCCNc1ccc([N+](=O)[O-])cc1C(F)(F)F)c1ccc(F)cc1 do in these assays?
RORg inh: inconclusive; Gal4-VP16 FLuc: 5%; IL-1B inflam inh: -1; SW480 rereplic: 0%; MCF10A rereplic: 19%

Results for CCOC(=O)c1ccc(NC(=O)c2sc3nc4n(c(=O)c3c2C)CCC4)cc1 ?
RORg inh: 23%; Gal4-VP16 FLuc: -1%; IL-1B inflam inh: -52*; SW480 rereplic: inconclusive; MCF10A rereplic: -7%

How did COc1ccc(/C=N/NC(=O)c2nc(Cl)c(Cl)c(N)c2Cl)cc1COc1ccccc1F do in these assays?
RORg inh: 9%; Gal4-VP16 FLuc: -15%; IL-1B inflam inh: 41; SW480 rereplic: 0%; MCF10A rereplic: 5%

How did Cc1ccc(NC(=O)C2CCC(CNC(=O)[C@@H]3Cc4ccccc4CN3)CC2)c(C)c1 (stereo partly specified) do in these assays?
RORg inh: -28%; Gal4-VP16 FLuc: 2%; IL-1B inflam inh: 23; SW480 rereplic: 10%; MCF10A rereplic: 19%

How did COc1cc(/C=N/NC(=O)c2cc(-c3ccccc3OC(C)C)nc3ccccc23)ccc1O do in these assays?
RORg inh: inconclusive; Gal4-VP16 FLuc: -14%; IL-1B inflam inh: 3; SW480 rereplic: inconclusive; MCF10A rereplic: 10µM*

Results for COc1ccc(C(NC(=O)C(C)C)c2ccc3cccnc3c2O)cc1 (stereo unspecified) ?
RORg inh: 2.2µM*; Gal4-VP16 FLuc: 6.3µM*; IL-1B inflam inh: 138; SW480 rereplic: inconclusive; MCF10A rereplic: 8%

Results for O=C(CCCCCCC(=O)Nc1ccccc1)NO ?
SW480 rereplic: 3.7µM*; MCF10A rereplic: 15µM*

Results for Cc1ccc(S(=O)(=O)C2(C(=O)Nc3nccs3)CC2)cc1 ?
RORg inh: inconclusive; Gal4-VP16 FLuc: inconclusive; IL-1B inflam inh: 18; SW480 rereplic: -15%; MCF10A rereplic: 1%

Results for CCSC(=O)N1c2ccc(OC)cc2C=CC1C#N (stereo unspecified) ?
IL-1B inflam inh: -7; SW480 rereplic: inconclusive; MCF10A rereplic: 1.2µM*

How did Clc1cccc(Nc2ncnc3c2cnn3-c2ccccc2)c1 do in these assays?
RORg inh: 10µM*; Gal4-VP16 FLuc: 22µM*; IL-1B inflam inh: -11; SW480 rereplic: 0%; MCF10A rereplic: inconclusive

How did CS(=O)c1ccc(-c2nc(-c3ccc(F)cc3)c(-c3ccncc3)[nH]2)cc1 (stereo unspecified) do in these assays?
RORg inh: 7%; Gal4-VP16 FLuc: -2%

What do the screens show for `O=C(c1ccccc1)c1ccc(Cn2cc(CCCO)nn2)cc1`?
RORg inh: inconclusive; Gal4-VP16 FLuc: 13µM*; IL-1B inflam inh: 39; SW480 rereplic: -12%; MCF10A rereplic: 8%

Results for CCOC(=O)C[C@@H]1OC[C@H](C(C)C)N1S(=O)(=O)c1ccc(C)cc1 ?
IL-1B inflam inh: 24

Results for O=C(C1=NNCC1c1ccccc1)C1CO1 (stereo unspecified) ?
RORg inh: -8%; Gal4-VP16 FLuc: 5%; IL-1B inflam inh: inconclusive; SW480 rereplic: 16µM*; MCF10A rereplic: 23µM*

How did COCc1c(C(=O)N/N=C(/C)c2cccs2)nnn1-c1nonc1N do in these assays?
RORg inh: -19%; Gal4-VP16 FLuc: -1%; IL-1B inflam inh: 2; SW480 rereplic: 0%; MCF10A rereplic: 3%

Source: PubChem
